The entries come from a sample that favours hits as a whole.
U2OS ROS induce: raises reactive oxygen species in U2OS cancer cells. U2OS ROS induction, H2DCF-DA fluorescence. ROS induction (% of piperlongumine), % at 10 µM. 46,000 tested, 2% active. AID 624156; in the data active = ROS induction above about 79%, passing the limit was not always enough; inconclusive = no clear call, values can overlap the other calls
NOMO-1 viab: STK33 inhibitor candidate reducing NOMO-1 cell viability; 37,000 tested, 7.5% active; inhibition, % (test concentration not listed); NOMO-1 AML viability, CellTiter-Glo luminescence, 72 h; in the data active = inhibition above about 80%; inconclusive = no clear call, values can overlap the other calls
Hits are given with their value; n = inactive; u = inconclusive; x = no result shown.

SMILES	U2OS ROS induce	NOMO-1 viab
COc1cc2c(cc1NC(=S)NCCc1ccc(OC)c(OC)c1)oc1ccccc12	n	n
CC(CC(N)=O)OC(=O)c1cc(Cl)cc(O)c1O (stereo not drawn)	n	88
C[C@@H]1CN([C@@H](C)CO)C(=O)c2cccc(NC(=O)c3cnccn3)c2O[C@@H]1CN(C)Cc1ccc(C(=O)Nc2ccccc2N)cc1	n	129
CCc1ccc(NC(=O)CNS(=O)(=O)c2ccc3nc(C)sc3c2)cc1	n	x
Oc1cc2c(c(Cl)c1O)CCNC[C@@H]2c1ccccc1	n	111
COc1ccc(-c2nsc(SCC(=O)c3ccc(Cl)cc3)n2)cc1	n	x
N#CC(C#N)=C(Nc1ccccc1Cl)SCc1cccc(F)c1	n	87.0
C[C@@H]1CN([C@H](C)CO)C(=O)c2cc(NC(=O)Nc3ccc(C(F)(F)F)cc3)ccc2O[C@H]1CN(C)S(=O)(=O)c1cccs1	n	n
CCOC(=O)c1sc(SCCS(=O)(=O)c2ccc(Cl)cc2)c2c1CCCC2=O	n	n
Cc1noc(C)c1S(=O)(=O)N(C)C[C@H]1Oc2ccc(NC(=O)Nc3ccccc3)cc2CC(=O)N([C@@H](C)CO)C[C@@H]1C	n	n
C[C@H](CO)N1C[C@H](C)[C@H](CN(C)Cc2ccc(C(F)(F)F)cc2)Oc2ccc(NC(=O)Nc3ccccc3)cc2CC1=O	n	86
C[C@@H]1CN([C@@H](C)CO)C(=O)c2cc(NC(=O)CCC(F)(F)F)ccc2O[C@@H]1CN(C)Cc1ccc(Cl)c(Cl)c1	n	93
COc1ccc(Cn2c(-c3nonc3NC(C)=O)nc3ccccc32)cc1	n	n
C[C@H](CO)N1C[C@H](C)[C@H](CN(C)Cc2ccc(-c3ccccc3)cc2)Oc2c(NC(=O)c3ccncc3)cccc2C1=O	n	n
COc1ccc(CN(C)C[C@@H]2Oc3ccc(NS(=O)(=O)c4ccc(OC)cc4)cc3CC(=O)N([C@H](C)CO)C[C@H]2C)cc1	n	n
C[C@@H]1CN([C@H](C)CO)C(=O)Cc2cc(N(C)C)ccc2O[C@H]1CN(C)Cc1ccc(Oc2ccccc2)cc1	n	110
O=[N+]([O-])c1nn(-c2ccc(Cl)cc2)n(O)c1=NCc1ccccn1	x	112.4
Cc1noc(C)c1NC(=O)N(C)C[C@@H]1Oc2ccc(NC(=O)NC3CCCCC3)cc2CC(=O)N([C@H](C)CO)C[C@H]1C	n	n
C[C@H](CO)N1C[C@H](C)[C@@H](CN(C)Cc2ccc(-c3ccccc3)cc2)Oc2ccc(NC(=O)Nc3ccc(F)cc3)cc2C1=O	n	n
O=C(CSc1ncn[nH]1)Nc1nsc(-c2ccc(Cl)cc2)n1	n	n
CC(C)NC(=O)Nc1cccc2c1O[C@H](CN(C)Cc1ccc(C(=O)Nc3ccccc3N)cc1)[C@H](C)CN([C@H](C)CO)C2=O	n	119
COc1ccc(CN(C)C[C@@H]2OCCCC[C@@H](C)Oc3ccc(NS(=O)(=O)c4ccc(Cl)cc4)cc3C(=O)N([C@H](C)CO)C[C@@H]2C)cc1	n	n
Cc1noc(C)c1NC(=O)Nc1cccc2c1O[C@H](CN(C)C(=O)Nc1cccc3ccccc13)[C@H](C)CN([C@H](C)CO)C2=O	n	n
C[C@@H]1CN([C@@H](C)CO)C(=O)c2cc(NC(=O)C3CCCCC3)ccc2O[C@@H]1CN(C)S(=O)(=O)c1ccc(Cl)cc1	n	n
Cc1ccc(S(=O)(=O)N(C)C[C@@H]2Oc3ccc(NC(=O)Nc4ccc(C(F)(F)F)cc4)cc3CC(=O)N([C@H](C)CO)C[C@H]2C)cc1	n	n
SMILES	U2OS ROS induce	NOMO-1 viab
C[C@@H]1CN([C@H](C)CO)C(=O)c2cccc(NC(=O)Nc3ccccc3)c2O[C@@H]1CN(C)Cc1ccc(C(=O)O)cc1	n	n
C=C1C(=O)O[C@H]2C1CCC(C)=C1C(=O)C=C(C)[C@@H]12 (stereo partly drawn)	n	115
C[C@@H]1CCCCO[C@@H](CN(C)C(=O)Nc2ccc(F)cc2)[C@@H](C)CN([C@H](C)CO)C(=O)c2cc(NC(=O)CCCCCC(=O)Nc3ccccc3N)ccc2O1	n	n
CCOC(=O)c1ccc(Nc2c(C(=O)OCC)cnc3ccccc23)cc1	98.6	x
C=C1C(=O)O[C@H]2[C@H]1[C@@H](OC(=O)C(C)(O)C(C)Cl)C(OC(C)=O)/C(C(=O)OC)=C\CC[C@@]1(C)O[C@H]21 (stereo partly drawn)	n	119
CCOC(=O)c1ccc(NC(=O)Cn2cnc3ccccc3c2=O)cc1	x	n
Cc1cc(C)c2c(=O)[nH]c(SCC(=O)c3cccs3)nc2n1	n	n
COc1cc(OC)c(C2=NOC(C(=O)Nc3sc4c(c3C#N)CCCC4)C2)cc1Cl (stereo not drawn)	n	n
COc1ccc(NC(=O)N(C)C[C@H]2Oc3ccc(NC(=O)NC4CCCCC4)cc3CC(=O)N([C@H](C)CO)C[C@H]2C)cc1	83	n
C[C@@H]1CN([C@@H](C)CO)C(=O)c2cc(NC(=O)CCC(F)(F)F)ccc2O[C@H]1CN(C)Cc1ccc(Cl)c(Cl)c1	n	n
C[C@]12CCC(=O)C=C1CC[C@@H]1C2[C@@H](O)C[C@@]2(C)C1CC[C@@H]2C(=O)CO (stereo partly drawn)	n	n
CC(=O)OC1CCC2C3CCc4cc(O)ccc4C3CCC12C (stereo not drawn)	u	99.4
COc1ccc2c(c1)c(=O)oc1c(C)c(OCC(=O)NCC3CCCO3)ccc12 (stereo not drawn)	x	n
CCN(CC(=O)O)S(=O)(=O)c1ccc(Br)cc1	n	n
CC(=O)OCC1=C[C@H](O)[C@@H]2C(C(=O)O)=CO[C@@H](O[C@@H]3O[C@H](CO)[C@@H](O)[C@H](O)[C@H]3O)[C@H]12	n	n
O=[N+]([O-])c1ccc(S(=O)(=O)CC(CN2CCOCC2)N2CCOCC2)cc1 (stereo not drawn)	n	102
C[C@H](CO)N1C[C@H](C)[C@H](CN(C)Cc2ccc(C(=O)Nc3ccccc3N)cc2)Oc2ccc(NC(=O)C3CC3)cc2C1=O	n	u
COc1ccc(CN(C)C[C@H]2Oc3c(NC(=O)c4cc(C)nn4C)cccc3C(=O)N([C@H](C)CO)C[C@@H]2C)cc1	n	n
O=[N+]([O-])c1nn(-c2ccccc2)n(O)c1=NCc1ccco1	n	n
COc1cc(CN(C)Cc2cccc3ccccc23)c([N+](=O)[O-])cc1OC	133	n
C[C@H](CO)N1C[C@H](C)[C@@H](CN(C)S(=O)(=O)c2ccccc2)Oc2ccc(NC(=O)CCCCCC(=O)Nc3ccccc3N)cc2C1=O	n	n
CC1(C)CC(=O)C2=C(C1)Nc1ccc3ccccc3c1C2c1cccnc1 (stereo not drawn)	n	u
O=C(/C=C/c1ccccc1)Nc1cc2c(ccc3ccccc32)oc1=O	n	n
CC(C)NC(=O)Nc1ccc2c(c1)C(=O)N([C@@H](C)CO)C[C@H](C)[C@H](CN(C)Cc1ccc(C(=O)Nc3ccccc3N)cc1)O2	n	x
COc1cc(NC(=O)COc2cc(C)c(Cl)c(C)c2)ccc1NC(=O)c1ccco1	n	n
COc1cccn(Cc2nnc(SCC(=O)c3ccccc3)o2)c1=O	n	x
COCc1nnc(NS(=O)(=O)c2ccc(OC)cc2)s1	n	x
Cc1ccc(-c2ccc(OCC(=O)NC3CCCC3)cc2)cc1	n	x

Source: PubChem
